Screens from PubChem BioAssay.
EWS-Fli block: EWS/Fli transcriptional activity inhibition | A673 NR0B1-luciferase reporter, viability-normalised | inhibition, % at 12.6 µM | 350,000 compounds, 0.67% hits;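 active = mean inhibition of at least 50% after viability correction, with every replicate also passing that limit; inconclusive = mean reaches 50% but only one of two replicates passes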;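 note: firefly luciferase signal divided by Alamar Blue viability fluorescence both relative to DMSO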
Env fusion inh: blocks HIV Env-driven cell-cell fusion | inhibition, % at 12.3 µM | HeLa-JRFL Env/CEM21 cell fusion, luciferase | 360,000 compounds, 1.1% hits;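 active = mean replicate inhibition score of at least 50 and every replicate individually at or above 50; inconclusive = only one of the two criteria met; inactive = mean below 50 and not all replicates reaching 50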;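 note: 0% = plate neutral controls and 100% = maraviroc near 300 nM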
PAX8 reporter: PAX8 transcriptional activity inhibition; RMG-I TPO-luciferase reporter, SteadyGlo, 24 h; inhibition, % at 12.6 µM; 360,000 compounds, 1.2% hits;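 active = mean replicate inhibition at least 60% with every replicate also reaching 60%; inconclusive = only one of the two criteria is met; inactive = mean below 60% and not all replicates reaching 60%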;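 note: luciferase light reporting Pax8 driven TPO promoter activity; plate controls were median of neutral control wells for no effect and mitoxantrone controls for full effect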
PGC1a acetyl inh: lowers PGC1a acetylation signal in U2OS cells; AlphaScreen anti-acetyl-lysine; with virally co-expressed GCN5 acetyltransferase; 350,000 compounds, 0.17% hits; inhibition, % at 15.6 µM; AID 651687;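 active = every replicate shows inhibition of at least 40%; inconclusive = mean inhibition at least 40% but some replicate below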;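 note: 0% = neutral control wells and 100% = positive control wells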
INS-1E GSIS act: primary screen for activators of insulin secretion dependent on glucose, INS-1E cells, GLuc reporter luminescence; INS-1E GLuc reporter insulin secretion, 2-3 h; activation, % at 16.6 µM; 370,000 compounds, 0.61% hits; AID 743287;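 active = lowest replicate activation of at least 40%, so every replicate reaches that level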;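 note: 0% = median of neutral control wells and 100% = median of IBMX positive control wells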
F508del corr: CFTR F508del correction in bronchial cells; CFBE cells, YFP halide quenching; stimulated with forskolin plus potentiator P3; % fluorescence drop versus neutral controls; 350,000 compounds, 0.36% hits; activity (quench increase), % at 7.58 µM;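 active = mean added fluorescence quench of at least 8% versus neutral control, with both replicates also reaching 8%; inconclusive = only one of the mean or replicate conditions met; inactive = mean below 8% and not both replicates reaching 8%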;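 note: cells transiently co-express mutant CFTR-F508del with the halide-sensitive YFP; corrector assay measuring rescue of mutant channel to the surface after 24 h compound exposure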
Numbers without * were called inactive; u = inconclusive; x = no result given; [ ] = dose if it differs, or a comment. Sampled rows, rich in hits. Any-hit rate of the full collection: about 2.7%.

SMILES	EWS-Fli block	Env fusion inh	PAX8 reporter	PGC1a acetyl inh	INS-1E GSIS act	F508del corr
C[C@@H]1CCCCO[C@@H](CN(C)CC2CCCCC2)[C@@H](C)CN([C@H](C)CO)C(=O)c2cc(NS(=O)(=O)c3ccc(Cl)cc3)ccc2O1	5.9	-55.6	23.3	16.2	-11.3	0.4
C[C@@H]1CN([C@@H](C)CO)C(=O)c2cc(NC(=O)Cc3ccccc3)ccc2O[C@@H](C)CCCCO[C@@H]1CN(C)CC1CCCCC1	3.4	-54.5[16.7 µM]	-17.6	-4.8	-12.3	-0.1
Cc1ccc(S(=O)(=O)N(C)C[C@@H]2OCCCC[C@H](C)Oc3ccc(NC(=O)Nc4ccc(C(F)(F)F)cc4)cc3C(=O)N([C@@H](C)CO)C[C@@H]2C)cc1	6.3	36.5[16.7 µM]	41.8	1.9	19.9	-3.1
CO[C@@H]1CN(C)C(=O)c2ccc(NS(=O)(=O)CC(F)(F)F)cc2OC[C@@H](C)N(C(=O)c2ccc3c(c2)OCO3)C[C@@H]1C	-13.7	64.5*[16.7 µM]	-15.7	-10.5	-5.2	-0.4
C[C@H]1CN([C@@H](C)CO)C(=O)c2cc(C3=CCCC3)cnc2O[C@H]1CN(C)Cc1ccccn1	-9.9	-10.0[16.7 µM]	-2.2	-7.2	18.1	-0.6
O=C1CN(S(=O)(=O)Cc2ccccc2)C[C@@H]2[C@H](c3ccc(C#Cc4ccccc4)cc3)[C@@H](CO)N12	13.6	x	x	-5.1	-8.5	3.1
Cc1ccc(-n2nc3c(c2NC(=O)C2CC2)CS(=O)(=O)C3)cc1C	x	3.1	-1.6	1.7	8.7	0.8
CCC(=O)N1C[C@@H](C)[C@H](OC)CN(C)C(=O)c2ccc(NC(=O)c3ccno3)cc2OC[C@@H]1C	-5.3	x	-7.9	-1.7	-4.2	-2.3
O=P(OC1CCCCC1)(OC1CCCCC1)C(O)c1cccnc1 (stereo unspecified)	3.8	-1.8	17.9	14.0	0.4	-2.1
COc1ccc2c3c(n(C)c2c1)[C@H](CO)N(C(=O)C1CC1)CC31CCN(Cc2cccc(F)c2)CC1	18.4	x	70.2*	3.8	-7.0	15.4*
CC(=O)N1CCN(c2ccc(NC(=O)c3ccco3)cc2Cl)CC1	x	7.4	-36.9	-5.2	11.3	0.8
COc1ccc(-c2noc(CCCCC(=O)N3CCN(c4cc(C)ccc4C)CC3)n2)cc1	44.2	68.3*	40.8	14.9	-53.1	1.5
O=C(c1ccccc1F)N1CCN(Cc2cccc(Cl)c2)CC1	x	69.2*	x	x	x	x
C[C@H]1CN([C@@H](C)CO)C(=O)Cc2cc(NC(=O)Nc3ccc(F)cc3)ccc2O[C@@H]1CN(C)Cc1ccc2c(c1)OCO2	-10.1	x	6.5	1.6	-21.8	1.0
Cn1c(CC(=O)NN)c(Sc2ccccc2)c2ccccc21	16.9	4.8	2.5	17.3	6.1	11.8*
CCN1C(Nc2ccccc2)=NC[C@@H]1Cc1ccccc1	3.7	13.0	-4.6	0.0	9.9	0.1
COc1cc(C(=O)C(=O)c2ccc(O)c(OC)c2)ccc1O	6.5	-4.2	2.6	2.3	42.6*	-0.8
C[C@@H]1CCCCO[C@H](CN(C)Cc2ccc(C(F)(F)F)cc2)[C@H](C)CN([C@@H](C)CO)C(=O)c2cc(NC(=O)Nc3ccc4c(c3)OCO4)ccc2O1	2.6	25.9[16.7 µM]	83.9*	-0.2	-7.0	-0.4
CC(C)(C)C1CCC(CN2C(Nc3ccccc3)=NC[C@@H]2Cc2ccccc2)CC1 (stereo partly specified)	35.6	-1.4	15.7	u	85.6*	3.2
O=C(CSc1nc2ccccc2c(=O)n1Cc1ccc(F)cc1)NCc1cccs1	-0.8	62.5*	0.0	x	8.0	3.7
COc1ccc(NC(=S)NCc2ccc3c(c2)OCO3)cc1	64.7*	9.1	-12.9	-22.1	-7.4	x
C[C@@H]1CN([C@H](C)CO)S(=O)(=O)c2ccc(-c3ccncc3)cc2O[C@@H]1CN(C)C(=O)C1CCC1	-9.3	-5.1[16.7 µM]	x	2.6	1.1	1.1
COc1ccc(CN(C)C[C@H]2OCCCC[C@H](C)Oc3ccc(NC(=O)c4ccccc4)cc3C(=O)N([C@@H](C)CO)C[C@H]2C)cc1	8.5	-2.1[16.7 µM]	1.4	7.0	-22.0	0.2
Cc1ccc(S(=O)(=O)Nc2ccc3c(c2)CC(=O)N([C@@H](C)CO)C[C@@H](C)[C@@H](CN(C)CC2CCCCC2)O3)cc1	7.1	x	x	-6.1	-11.7	-0.2
CC(=O)Nc1cccc(-c2ccnc3c2CC(C(=O)NCc2cccnc2)O3)c1 (stereo unspecified)	5.9	3.6	8.6	x	6.2	2.1
SMILES	EWS-Fli block	Env fusion inh	PAX8 reporter	PGC1a acetyl inh	INS-1E GSIS act	F508del corr
COc1ccc(C(=O)Nc2nc3ccccc3[nH]2)cc1OC	-77.5	x	x	x	17.3	2.7
O=C(CN1C(=O)C2C3C=CC(C3)C2C1=O)OCC(=O)c1ccc([N+](=O)[O-])cc1 (stereo unspecified)	14.4	-6.5	6.6	x	12.1	-2.0
CNC[C@@H]1OCCCC[C@@H](C)Oc2ccc(NC(=O)Cc3ccccc3)cc2C(=O)N([C@H](C)CO)C[C@H]1C	5.5	-8.0[16.7 µM]	6.6	12.5	3.2	-0.1
Cc1ccc(C(=O)O/N=C(\N)c2ccccc2)c(Cl)c1	75.1*	-27.4	53.1	20.4	-37.1	1.8
C=CCn1c(SCC(=O)N2CCN(C(=O)OCC)CC2)nc2c([nH]c3ccccc32)c1=O	20.7	16.9	28.8	x	43.2*	1.5
CC1(C)CC(=O)C2=C(C1)OC(c1ccncc1)C(C#N)=C2N (stereo unspecified)	x	-2.9	18.8	0.0	x	x
COc1ccc(CN(C)C[C@H]2OCCCC[C@H](C)Oc3ccc(NC(=O)Nc4ccc(F)cc4)cc3C(=O)N([C@H](C)CO)C[C@@H]2C)cc1	-5.0	-36.9[16.7 µM]	-12.0	1.9	-22.2	-1.8
COc1ccc(CN2C[C@H](C)[C@@H](OC)CN(C)C(=O)c3ccc(NC(=O)c4nc5ccccc5s4)cc3OC[C@@H]2C)cc1	15.3	33.4[16.7 µM]	74.4*	-11.7	x	1.5
COc1cccc(OC)c1C(=O)OCC(=O)NCC(C)C	2.3	-24.6	-3.7	4.1	42.6*	1.1
COc1ccc(OC)c(Nc2nc(-c3sc(NC(=O)C(C)(C)C)nc3C)cs2)c1	7.5	29.1	11.1	-9.5	-4.1	8.0*
CNC(=O)N(O)C1N(/N=C/c2ccccc2O)C(=S)SC1(C)C (stereo unspecified)	-4.0	-2.0	24.9	9.7	-8.0	3.4
